# Key:
# Test in all cases: DAPPL (digital affinity profiling via proximity ligation, sequencing); 10 mM Tris-HCl pH 7.5, 50 mM NaCl, 1 mM DTT, 4% glycerol, room temperature, 30 min; GST-TFs on glutathione beads, 16-mer random dsDNA library, 0.1% formaldehyde crosslink after washing; high values mean tight binding
# Conditions in all cases: protein: recombinant; tags: N-terminal GST; dsDNA, one strand shown
# FLI1 = target: T1, FLI1 (Homo sapiens, UniProt Q01543 1-452)
# T1 sequence: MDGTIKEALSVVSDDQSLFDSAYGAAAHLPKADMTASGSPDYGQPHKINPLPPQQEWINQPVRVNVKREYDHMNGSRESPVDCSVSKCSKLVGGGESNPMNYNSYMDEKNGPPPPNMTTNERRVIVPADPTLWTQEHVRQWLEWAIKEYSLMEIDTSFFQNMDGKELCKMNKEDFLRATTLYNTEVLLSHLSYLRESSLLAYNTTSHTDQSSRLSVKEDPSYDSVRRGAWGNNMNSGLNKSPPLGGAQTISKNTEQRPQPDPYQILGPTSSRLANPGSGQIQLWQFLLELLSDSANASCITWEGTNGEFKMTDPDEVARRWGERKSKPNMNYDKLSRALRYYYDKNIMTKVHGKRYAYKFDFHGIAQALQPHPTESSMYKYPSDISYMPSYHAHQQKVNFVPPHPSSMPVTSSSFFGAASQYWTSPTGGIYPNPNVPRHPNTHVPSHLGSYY
# Method in brief: (§1)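 Each value of binding signal is a hexamer's read frequency for a factor divided by the same hexamer's frequency in the tag-only sample. Barcoded, bead-captured GST fusions of human transcription factors made in yeast were pooled with that sample and incubated with 200 nmole of a random double-stranded 16-mer DNA library in Tris/NaCl/DTT/glycerol buffer at room temperature for 30 min. Washing, 0.1% formaldehyde crosslinking, proximity ligation, PCR and Illumina NextSeq500 sequencing followed.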
# ELK1 = target: T2, ELK1 (Homo sapiens, UniProt P19419 1-428)
# T2 sequence: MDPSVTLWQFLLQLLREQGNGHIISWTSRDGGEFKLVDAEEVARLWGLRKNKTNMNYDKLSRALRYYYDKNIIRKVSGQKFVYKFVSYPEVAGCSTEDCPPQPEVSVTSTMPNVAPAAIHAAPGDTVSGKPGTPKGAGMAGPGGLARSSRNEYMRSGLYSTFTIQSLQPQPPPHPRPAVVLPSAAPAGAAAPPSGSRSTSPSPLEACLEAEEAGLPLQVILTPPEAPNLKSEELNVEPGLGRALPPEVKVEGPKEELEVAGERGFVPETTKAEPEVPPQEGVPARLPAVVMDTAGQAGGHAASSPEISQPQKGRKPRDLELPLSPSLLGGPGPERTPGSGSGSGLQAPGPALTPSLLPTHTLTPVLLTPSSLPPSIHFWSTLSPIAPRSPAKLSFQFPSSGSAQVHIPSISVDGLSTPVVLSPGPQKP
# Method in brief: as §1
# GABPA = target: T3, GABPA (Homo sapiens, UniProt Q06546 1-454)
# T3 sequence: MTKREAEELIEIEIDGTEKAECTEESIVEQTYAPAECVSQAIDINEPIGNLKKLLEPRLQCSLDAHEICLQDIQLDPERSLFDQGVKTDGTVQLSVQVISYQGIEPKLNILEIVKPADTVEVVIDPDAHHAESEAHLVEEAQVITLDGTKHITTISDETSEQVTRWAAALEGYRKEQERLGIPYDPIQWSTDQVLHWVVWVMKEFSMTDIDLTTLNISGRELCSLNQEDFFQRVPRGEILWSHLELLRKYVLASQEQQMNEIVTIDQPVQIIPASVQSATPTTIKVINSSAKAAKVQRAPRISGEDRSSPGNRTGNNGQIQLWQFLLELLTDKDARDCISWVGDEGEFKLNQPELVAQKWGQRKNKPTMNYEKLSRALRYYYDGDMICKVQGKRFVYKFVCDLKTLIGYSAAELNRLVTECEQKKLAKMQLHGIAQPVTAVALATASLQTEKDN
# Method in brief: as §1
# ERG = target: T4, ERG (Homo sapiens, UniProt P11308 1-479)
# T4 sequence: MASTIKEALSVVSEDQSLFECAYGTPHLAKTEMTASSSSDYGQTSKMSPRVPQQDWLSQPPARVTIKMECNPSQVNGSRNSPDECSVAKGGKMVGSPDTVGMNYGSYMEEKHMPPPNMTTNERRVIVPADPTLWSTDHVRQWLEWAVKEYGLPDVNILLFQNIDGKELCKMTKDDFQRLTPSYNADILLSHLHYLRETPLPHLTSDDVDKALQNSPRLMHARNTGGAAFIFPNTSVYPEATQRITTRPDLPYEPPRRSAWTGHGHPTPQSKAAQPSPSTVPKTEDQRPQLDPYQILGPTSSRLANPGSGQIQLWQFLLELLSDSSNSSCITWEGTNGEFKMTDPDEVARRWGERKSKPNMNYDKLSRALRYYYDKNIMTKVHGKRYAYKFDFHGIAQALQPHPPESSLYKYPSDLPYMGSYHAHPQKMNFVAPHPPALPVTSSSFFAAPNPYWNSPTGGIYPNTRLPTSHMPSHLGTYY
# Method in brief: as §1
# ELF1 = ELF1 (Homo sapiens, UniProt P32519 1-619)
# Method in brief: as §1
# EHF = target: T5, EHF (Homo sapiens, UniProt Q9NZC4 1-300)
# T5 sequence: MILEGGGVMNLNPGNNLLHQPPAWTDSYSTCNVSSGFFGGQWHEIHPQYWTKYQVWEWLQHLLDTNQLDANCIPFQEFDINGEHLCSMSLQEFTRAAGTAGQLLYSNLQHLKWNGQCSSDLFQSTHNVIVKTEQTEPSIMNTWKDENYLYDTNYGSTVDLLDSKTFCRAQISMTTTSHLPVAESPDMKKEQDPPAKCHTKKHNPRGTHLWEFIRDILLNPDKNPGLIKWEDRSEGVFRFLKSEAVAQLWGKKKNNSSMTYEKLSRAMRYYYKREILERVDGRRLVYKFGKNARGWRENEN
# Method in brief: as §1
# SPI1 = SPI1 (Homo sapiens, UniProt P17947 1-270)
# Method in brief: as §1
# SPIB = SPIB (Homo sapiens, UniProt Q01892 1-262)
# Method in brief: as §1
# ELK3 = target: T6, ELK3 (Homo sapiens, UniProt P41970 1-407)
# T6 sequence: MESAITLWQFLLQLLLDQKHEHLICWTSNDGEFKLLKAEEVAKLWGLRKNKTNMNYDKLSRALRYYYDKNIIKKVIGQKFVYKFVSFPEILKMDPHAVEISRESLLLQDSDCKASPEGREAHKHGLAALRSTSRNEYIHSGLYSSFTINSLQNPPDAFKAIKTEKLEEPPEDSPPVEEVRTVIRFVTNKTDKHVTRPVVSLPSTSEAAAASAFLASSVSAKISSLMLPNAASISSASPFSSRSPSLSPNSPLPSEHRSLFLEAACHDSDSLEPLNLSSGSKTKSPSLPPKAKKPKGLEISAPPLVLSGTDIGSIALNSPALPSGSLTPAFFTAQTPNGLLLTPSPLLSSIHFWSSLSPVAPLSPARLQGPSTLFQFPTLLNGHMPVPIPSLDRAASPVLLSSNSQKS
# Method in brief: as §1
# SPIB, sequence (Q01892 whole entry): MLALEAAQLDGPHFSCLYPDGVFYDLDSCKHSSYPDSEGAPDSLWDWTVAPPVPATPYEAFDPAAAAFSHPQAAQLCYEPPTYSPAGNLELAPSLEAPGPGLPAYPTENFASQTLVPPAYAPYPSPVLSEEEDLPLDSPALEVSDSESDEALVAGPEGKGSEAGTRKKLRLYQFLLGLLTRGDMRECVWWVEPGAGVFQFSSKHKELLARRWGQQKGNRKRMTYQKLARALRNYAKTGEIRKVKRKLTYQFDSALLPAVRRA
# ELF1, sequence (P32519 whole entry): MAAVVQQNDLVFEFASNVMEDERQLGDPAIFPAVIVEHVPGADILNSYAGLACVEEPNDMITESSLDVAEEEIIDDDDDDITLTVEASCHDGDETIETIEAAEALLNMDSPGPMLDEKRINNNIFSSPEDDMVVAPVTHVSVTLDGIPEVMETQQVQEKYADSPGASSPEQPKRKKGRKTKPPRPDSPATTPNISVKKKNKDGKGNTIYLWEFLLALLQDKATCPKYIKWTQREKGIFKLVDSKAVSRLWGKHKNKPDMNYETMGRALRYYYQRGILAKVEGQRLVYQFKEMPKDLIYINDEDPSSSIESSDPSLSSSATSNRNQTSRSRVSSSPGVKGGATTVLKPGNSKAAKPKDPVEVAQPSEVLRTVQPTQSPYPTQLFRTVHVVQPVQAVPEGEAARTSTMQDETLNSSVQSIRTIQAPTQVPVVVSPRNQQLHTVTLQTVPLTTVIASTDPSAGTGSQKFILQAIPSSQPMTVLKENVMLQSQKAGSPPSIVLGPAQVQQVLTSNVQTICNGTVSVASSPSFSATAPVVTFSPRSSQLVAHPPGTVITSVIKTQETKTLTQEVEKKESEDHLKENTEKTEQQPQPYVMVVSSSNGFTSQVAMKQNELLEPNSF
sequence,measurement,setting,value
CTCCCC,binding signal,FLI1,"1.44 fold enrichment (6-mer frequency, TF over GST control)"
same,binding signal,ELK1,"1.31 fold enrichment (6-mer frequency, TF over GST control)"
same,binding signal,GABPA,"1.41 fold enrichment (6-mer frequency, TF over GST control)"
same,binding signal,ERG,"1.45 fold enrichment (6-mer frequency, TF over GST control)"
same,binding signal,ELF1,"1.45 fold enrichment (6-mer frequency, TF over GST control)"
same,binding signal,EHF,"1.56 fold enrichment (6-mer frequency, TF over GST control)"
same,binding signal,SPI1,"1.3 fold enrichment (6-mer frequency, TF over GST control)"
same,binding signal,SPIB,"1.38 fold enrichment (6-mer frequency, TF over GST control)"
same,binding signal,ELK3,"1.4 fold enrichment (6-mer frequency, TF over GST control)"
